The values that follow come from PubChem BioAssay (NCI).

Several values for one entry are separate records, joined by “and”; a condition that tells them apart may be missing. Identical values can stand only once. Compounds without any hit were thinned out: in the full panel of roughly 83,000, 20% have a hit.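 For each line, cells grew in 96-well plates with the test compound present at a single concentration for 48 hours.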 Activity calls are given as the source filed them. The calls were made as follows: active = growth percent below 10; inactive = the rest.

The assay deals with HL-60(TB) leukemia. The assay is described as follows: NCI-60 one-dose screen, 48 h (100 = growth as untreated, 0 = no growth, -100 = all killed). As to conditions: 10 µM unless noted.
As to `Cn1cc(-c2csc(-c3cn(CCNC(=O)OC(C)(C)C)c4ccccc34)n2)c2cccnc21`, the growth was 45.9% (inactive). Then `N#CCCN1C(=O)CCC1C(=O)O` (stereo not given), with 85.9% (inactive).

Regarding `COc1ccc(Nc2cc(C)nc(NCc3ccccc3)n2)cc1`, the growth was 11.3% (inactive).

`COc1ccccc1C(=O)/C=C/c1cc2cccc(OC)c2[nH]c1=O`: the growth was -10.5% (active). The result for `N#CC1C=CN(CC(N)=O)c2ccc3cccnc3c21` (stereo not given) reads 92.7% (inactive); that for `COc1ccc(C(=O)c2nc3ccccc3n2CC(=O)c2ccc(Cl)cc2)cc1`, -13.2% (active). For `COC(=O)[C@H]1CCCN1C(=O)C1CCCN1C(=O)[C@@H](Cc1ccccc1)NC(=S)Nc1cc(C(F)(F)F)cc(C(F)(F)F)c1` (stereo not given in full), the growth was 112% (inactive) and 58.9% (inactive). The result for `Nc1ccccc1Nc1ccccc1` reads 23.5% (inactive) and 11.2% (inactive); that for `Nc1ccccc1NC(=O)CCCCC(=O)Nc1ccc2c(c1)/C(=C/c1ccc[nH]1)C(=O)N2`, 89.6% (inactive). The result for `c1ccc(-c2ccc3ccccc3c2)cc1` reads 109% (inactive); that for `COc1cccc(Nc2nc(NCCO)c3ccccc3n2)c1`, 61.4% (inactive); that for `Cc1nc2sc(C(=O)Nc3ccccc3)c(N)c2cc1C(=O)c1ccccc1`, 21.8% (inactive).

As to `CNS(=O)(=O)Oc1ccc(-c2ccc3occc3c2)cc1`, the growth was 100% (inactive). Then `COc1cc(C(=O)/C=C/c2c(C)n([O-])c3ccc(C(F)(F)F)cc3[n+]2=O)cc(OC)c1OC`, with 69% (inactive); and `O=C(O)CCCCSc1ncnc2nc[nH]c12`, with 103% (inactive).

`OCCNCCCOc1ccc2ncnc(Nc3ccc(Oc4cccc(C(F)(F)F)c4)c(Cl)c3)c2c1`: the growth is -31.3% (active). The result for `CN[C@@]12CC3(C=CC(=O)C=C3)O[C@]1(Cc1ccc(OC)cc1)N(C)C(=O)N2` reads 0.452% (active); that for `CCOC(=O)Nc1ccc(-c2nc(-c3cccc(OC)c3)c(-c3ccnc(Br)c3)[nH]2)cc1`, -18.7% (active); that for `CC[C@]12C=CCN3CC[C@@]4(c5cc(NC(=O)CCC(=O)OCc6cn(Cc7ccc(F)cc7)nn6)c(OC)cc5N(C)[C@H]4[C@@](O)(C(=O)OC)[C@@H]1OC(C)=O)[C@@H]32`, 96.8% (inactive). Then `Nc1c(C(=O)c2ccc(Br)cc2)sc2nc3c(cc12)CCCC3`, with 94.7% (inactive); and `COc1ccc(Cl)c([N+](=O)[O-])c1`, with 98.6% (inactive). For the compound `COc1ccc(/C=N\NC(=O)CN2CCN(c3cc4c(cc3F)c(=O)c(C(=O)N/N=C/c3ccc(OC)c(OC)c3)cn4C3CC3)CC2)cc1OC`, the growth is 1.29% (active). Turning to `O=C1CC(c2cccc(-c3cccnc3)c2)=Nc2ccc(Br)cc2N1`, the growth was 41.6% (inactive).

For the compound `CCN(CC)c1ccc(N=O)cc1`, the growth was 33.1% (inactive). The result for `Cc1c(C(=O)OC(=NC2CCCCC2)NC2CCCCC2)sc2c1c(=O)nc1c(C#N)n[nH]n12` reads 124% (inactive).
